# Source: PubChem (National Center for Advancing Translational Sciences (NCATS))
# An excerpt weighted towards active compounds, which were near 3.1% of everything screened.
# A549 viability: counter-screen for Nrf2 inhibitors: cytotoxicity in A549 cells | Potency, µM (series often up to 46 µM), for the others: at the highest dose activity change, negative = cytotoxicity, actives largely listed as inhibitors | AID 504648 | A549 ARE-Fluc cells, CellTiter-Fluor viability, 18-24 h | 390,000 tested, 0.16% active; further: potency means the concentration at half of the fitted maximal effect; on the % scale 0 is the no-effect control and ±100 the full control effect
#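 Cytotoxicity counterscreen: CellTiter-Fluor fluorescence was measured in A549 ARE_Fluc cells after 18-24 h of compound exposure in a concentration series. The subsequent BugLite luminescent read reports ARE-luciferase activity.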
# IDH1 R132H inh: blocks human mutant IDH1 R132H enzyme; 390,000 tested, 0.093% active; IDH1-R132H enzyme, NADPH consumption, diaphorase/resazurin fluorescence; Potency, µM (highest dose often 76.6 µM), without a hit: top-dose activity change, negative = inhibition, usual class: inhibitors; AID 602179; further: potency means the concentration at half of the fitted maximal effect; on the % scale 0 is the no-effect control and ±100 the full control effect; nearly all actives have a fitted effect of over 65% in size
#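 IDH1-R132H (0.5 ug/mL dispensed) in pH 7.5 Tris buffer was preincubated 30 min with compound, then given a substrate mix of 0.016 mM NADPH and 2 mM alpha-KG for 80 min at room temperature; remaining NADPH was read by diaphorase/resazurin fluorescence.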
# TrxR1 inh: inhibitors of rat thioredoxin reductase 1; O89049; recombinant rTrxR1, NADPH fluorescence consumption, selenite substrate; Potency, µM (top dose mostly 114 µM), for inactives: at the top dose activity change, negative = inhibition, actives largely listed as inhibitors; 390,000 tested, 1% active; AID 588453; further: potency means the concentration at half of the fitted maximal effect; on the % scale 0 is the no-effect control and ±100 the full control effect; nearly all actives have a fitted effect of over 65% in size
# Target sequence (O89049 whole entry, looked up): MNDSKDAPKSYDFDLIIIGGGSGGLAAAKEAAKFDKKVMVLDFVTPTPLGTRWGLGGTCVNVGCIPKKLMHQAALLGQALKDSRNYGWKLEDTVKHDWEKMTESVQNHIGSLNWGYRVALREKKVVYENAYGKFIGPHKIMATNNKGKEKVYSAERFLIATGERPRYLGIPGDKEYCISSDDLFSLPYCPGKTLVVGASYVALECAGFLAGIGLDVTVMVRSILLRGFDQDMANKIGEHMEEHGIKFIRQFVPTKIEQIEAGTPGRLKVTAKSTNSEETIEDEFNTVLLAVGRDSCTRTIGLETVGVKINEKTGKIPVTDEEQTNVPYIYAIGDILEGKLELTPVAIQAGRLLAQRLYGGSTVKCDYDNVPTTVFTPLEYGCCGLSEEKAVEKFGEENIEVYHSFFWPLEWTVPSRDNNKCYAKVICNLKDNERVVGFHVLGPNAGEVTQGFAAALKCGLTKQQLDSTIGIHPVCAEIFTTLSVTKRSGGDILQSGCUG
#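 Rat TrxR1 (90 nM in the dispensed reagent) was pre-reduced with 400 uM NADPH for 5 min at room temperature, then incubated with compound for 15 min. After 400 uM selenite was added, NADPH fluorescence (Ex 340/Em 450 nm) was followed for 8 min.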
# Mito fusion yeast: mitochondrial division inhibition or fusion activation. S. cerevisiae fusion-defective mutant growth rescue, CellTiterGlo 48 h. Potency, µM (doses to about 46.1 µM), inactives show at the top dose growth rescue (activation), usual class: activators. 320,000 tested, 0.23% active. AID 485298; further: potency means the concentration at half of the fitted maximal effect; % of control where 0% means no effect; nearly all actives have a fitted effect of over 45% in size
#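 Temperature-sensitive fusion-defective S. cerevisiae (e.g. fzo1-1, mgm1-5) were grown with compound in YPEG medium (3% ethanol, 3% glycerol) for 48 hours at 37C. Growth rescue was measured as viability by CellTiterGlo luminescence after 10 minutes at ambient.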
# TrxR1 substrate: is turned over as a substrate by rat TrxR1; O89049; purified TrxR1 substrate turnover, NADPH consumption readout; Potency, µM (highest dose often 114 µM), for inactives: at the highest dose activity change, negative = substrate turnover; 390,000 tested, 0.01% active; further: potency means the concentration at half of the fitted maximal effect; on the % scale 0 is the no-effect control and ±100 the full control effect; nearly all actives have a fitted effect of over 50% in size
#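 Rat TrxR1, dispensed at 90 nM, was prereduced with 400 uM NADPH (final) for 5 min at ~22 deg C, then incubated with compound 15 min before 400 uM selenite. A first-read NADPH fluorescence drop versus no-compound background flagged substrates.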
# Nrf2 block: Nrf2 pathway inhibition; A549 ARE-Fluc reporter, luciferase luminescence, 18-24 h; Potency, µM (top dose mostly 46 µM), for inactives: at the highest dose activity change, negative = inhibition, actives largely listed as inhibitors; 360,000 tested, 2.1% active; AID 504444; further: potency means the concentration at half of the fitted maximal effect; on the % scale 0 is the no-effect control and ±100 the full control effect; nearly all actives have a fitted effect of over 60% in size
#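 Two sequential reads on A549 ARE_Fluc cells exposed to compound for 18-24 h: a CellTiter-Fluor fluorescence read for viability, then a luciferase luminescence read for Nrf2/ARE activity.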
# Resorufin autofl: interferes with resorufin fluorescence in IDH1 counter-screen; inhibition of signal, % at 51.2 µM; Resorufin detection reagent fluorescence interference, cell-free; shares compounds with IDH1 R132H inh; 750 tested, under 10 active;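 further: 0% = wells with normal resorufin and full inhibition = wells lacking resorufin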
# IDH1 WT: wild-type IDH1 (human) inhibition counterscreen; AID 623995; WT IDH1 enzyme, NADPH diaphorase/resazurin fluorescence; Potency, µM (highest dose often 115 µM), for the others: at the highest dose activity change, negative = inhibition, hits mostly inhibitors; shares compounds with IDH1 R132H inh; 750 tested, 9% active;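 further: potency means the concentration at half of the fitted maximal effect; 0% = full WT IDH1 enzyme control and full inhibition = no enzyme wells; nearly all actives have a fitted effect of over 55% in size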
# IDH1 R132H conf: inhibits human mutant IDH1 enzyme in cherrypick confirmation. AID 624002. 750 tested, 83% active. IDH1 R132H enzyme, NADPH diaphorase/resazurin fluorescence. Potency, µM (top dose mostly 76.6 µM), without a hit: top-dose activity change, negative = inhibition, most hits filed as inhibitors. shares compounds with IDH1 R132H inh; further: potency means the concentration at half of the fitted maximal effect; nearly all actives have a fitted effect of over 50% in size
# An asterisk follows results filed as active; ? = inconclusive; . = no result given; [ ] = another dose, or the depositor's remark. The call rests on the fitted dose curve; in most records, active means well fitted curve in the direction sought with a large enough effect; inconclusive means small, poorly fitted or top-dose-only effect, or another doubt; inactive means no such curve, though single readings can be large; an effect the other way counts as inactive or inconclusive.
SMILES,A549 viability,IDH1 R132H inh,TrxR1 inh,Mito fusion yeast,TrxR1 substrate,Nrf2 block,Resorufin autofl,IDH1 WT,IDH1 R132H conf
c1ccc2c(c1)nnn1c3ccccc3nc21,.,.,.,19%,.,.,.,.,.
CCc1ccc(C(=O)c2cn(Cc3ccc(F)cc3)c3cc(OC)c(OC)cc3c2=O)cc1,21µM*,?,19%,.,2%,-7%,-4,2%,?
COc1ccc(N(C(=O)/C=C\C(=O)Nc2ccc(Cl)cc2)C(C(=O)NCc2ccco2)c2ccc(C)cc2)cc1 (stereo unspecified),-16%,?,-14%[57.1 µM],.,-5%[57.1 µM],.,0,4%,-11%
Cc1nc(Nc2ccccc2)sc1C(=O)Nc1ccccc1,-2%,3%,2%[57.1 µM],1%,-3%,2%,.,.,.
O=C(COc1ccccc1-c1ccccc1)NCCN1C(=O)S/C(=C\c2cccnc2)C1=O,3%,46µM*,-15%,0%,-1%,?,-3,-11%,28µM*
CSc1ccccc1NC(=O)c1cc2c(=O)n3ccccc3nc2s1,0%,-2%,2%,2%,23%,-1%,.,.,.
CCN(CC)C(=O)c1ccc2c(c1)N(Cc1c(F)cccc1Cl)C(=O)c1ccccc1S2,-15%,32µM*,25%,.,1%,-27%,-2,?,28µM*
Cc1nn(-c2ccc(Cl)cc2)c2nc(-c3cccnc3)cc(C(F)(F)F)c12,2%,-8%,22%,.,5%,7%,.,.,.
CCO[C@@H]1OC(C(=O)Nc2ccccc2)=C[C@H](c2ccc(C(F)(F)F)cc2)[C@H]1CCCO,0%,?,15%,7%,-4%,-17%,-4,-4%,22µM*
COc1ccc(N(CC(=O)N2CCN(c3ccc(Cl)cc3)CC2)S(=O)(=O)c2c(C)n[nH]c2C)cc1,-12%,?,20%,-3%,7%,?,-2,-7%,13µM*
Cc1nn(S(=O)(=O)c2ccc(F)cc2)c(C)c1S(=O)(=O)N1CCCCCC1,4%,-5%,20%[57.1 µM],.,3%[57.1 µM],.,.,.,.
O=S(=O)(/N=C(/Nc1ccc(Cl)c(S(=O)(=O)Nc2ccccc2Cl)c1)c1ccc(F)cc1)c1ccccc1,-11%,?,-3%,-1%,-11%,?,-1,3%,?
COCCN1C(=O)c2oc3ccccc3c(=O)c2C1c1ccc(C(=O)OC)cc1 (stereo unspecified),-7%,-7%,17%[57.1 µM],3%,8%[57.1 µM],-3%,.,.,.
COc1cc2c(-c3ccc(O)cc3)nc3c(c(C)nn3-c3ccccc3)c2cc1OC,?,?,-22%,15%,51%,?,2,7%,11µM*
CCN(CC)C(=O)c1sc2c(c1C)c(=O)n(-c1ccc(C)c(C)c1)c(=O)n2Cc1cccc(Cl)c1,-10%,?,9%[57.1 µM],.,-6%[57.1 µM],.,-10,-2%,13µM*
Cc1nc([N+](=O)[O-])c(N2CCN(Cc3ccccc3)CC2)n1Cc1ccccc1,-2%,-3%,-1%,2%,-3%,16%,.,.,.
COc1ccc(Cl)cc1N(C(=O)c1ccco1)C(C(=O)NC1CCCC1)c1ccco1 (stereo unspecified),-3%,-9%,15%,3%,12%,3%,.,.,.
COc1ccc(-n2c(=O)c3c4c(sc3n(Cc3cc(C)ccc3C)c2=O)CN(C(C)=O)CC4)c(OC)c1,6%,?,5%,.,-5%,?,1,?,14µM*
COc1ccc(S(=O)(=O)NCCS(=O)(=O)N2CCN(c3ccccc3F)CC2)cc1,10%,-13%,0%[57.1 µM],.,-5%[57.1 µM],.,.,.,.
O=C(Cn1cc(CNCc2ccccc2)nn1)Nc1cc(C(F)(F)F)ccc1Cl,-2%,.,.,.,.,10%,.,.,.
O=P(CCCCCCCCCP(=O)(c1ccccc1)c1ccccc1)(c1ccccc1)c1ccccc1,?,33µM*,5%[57.1 µM],-1%,-5%,?,-9,1%,22µM*
CC(=O)NC1C(=O)N(CCN2CCOCC2)c2ccc(Cl)cc21 (stereo unspecified),8%,41µM*,-2%,9%,0%,-1%,5,?,-118%
CCOC(=O)c1ccc(N2C(=O)c3n[nH]c(-c4ccco4)c3C2c2cccc(OC)c2)cc1 (stereo unspecified),-29%,?,13%,.,-4%,?,-1,0%,?
C=CS(=O)(=O)c1ccc(Oc2ccc(S(=O)(=O)C=C)cc2)cc1,?,32µM*,5µM*,-5%,-4%,18µM*,1,?,11µM*
O=C1CCCC2=C1C(c1ccc(O)c(Br)c1)C1=C(CCCC1=O)N2c1ccccc1,0%,?,0%,-28%,-4%,-17%,6,11%,?
COC(=O)Nc1ccc(S(=O)(=O)N2CCCc3ccccc32)cc1,-18%,7%,7%[57.1 µM],17%,1%[57.1 µM],8%,.,.,.
CC(=O)N1CCc2c(sc3c2c(=O)n(-c2ccccc2)c(=O)n3Cc2cccc(C(F)(F)F)c2)C1,-6%,22µM*,5%,.,-2%,?,-12,7.9µM*,11µM*
C[C@H]1CN([C@@H](C)CO)C(=O)c2cccc(NS(=O)(=O)c3ccc(Cl)cc3)c2O[C@@H]1CN(C)CC1CCCCC1,1%,45µM*,3%,.,2%,8%,-4,4%,32µM*
Cc1ccc(Sc2ccc(NC(=O)CCl)cc2)cc1C,5%,?,?,14µM*,1%,11%,-2,?,40µM*
Nc1ccc(S(=O)(=O)N2CCc3ccccc32)cc1,-1%,7%,-11%[57.1 µM],12%,-6%,?,.,.,.
